Bioassay records as filed in PubChem BioAssay.
FLuc inh: blocks purified firefly luciferase enzyme activity. P08659. purified P. pyralis luciferase, luminescence, biochemical. Potency, µM (series often up to 115 µM), most hits filed as inhibitors. actives 2.5% (n = 76,000); note: nearly all actives have a fitted effect of over 65% in size
Target sequence (P08659 whole entry, looked up): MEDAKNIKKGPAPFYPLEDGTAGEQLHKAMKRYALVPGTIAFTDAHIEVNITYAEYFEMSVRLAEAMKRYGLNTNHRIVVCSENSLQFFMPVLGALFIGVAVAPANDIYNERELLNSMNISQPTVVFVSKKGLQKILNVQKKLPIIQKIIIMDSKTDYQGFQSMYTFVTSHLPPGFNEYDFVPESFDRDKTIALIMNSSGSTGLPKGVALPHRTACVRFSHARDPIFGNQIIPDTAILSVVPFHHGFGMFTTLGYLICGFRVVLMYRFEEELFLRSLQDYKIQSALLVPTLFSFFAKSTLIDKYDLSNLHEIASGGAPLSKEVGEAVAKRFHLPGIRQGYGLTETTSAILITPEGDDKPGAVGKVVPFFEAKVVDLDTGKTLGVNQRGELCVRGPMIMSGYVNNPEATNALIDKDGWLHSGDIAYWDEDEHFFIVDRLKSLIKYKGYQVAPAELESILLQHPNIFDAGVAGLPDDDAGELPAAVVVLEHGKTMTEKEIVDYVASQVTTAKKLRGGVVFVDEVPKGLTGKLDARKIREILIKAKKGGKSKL
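Purified 10nM P. pyralis luciferase with 10uM D-luciferin and 10uM ATP in 50mM Tris acetate pH 7.5, 10mM Mg acetate, 0.01% Tween-20, 0.05% BSA. qHTS titration; luminescence read by CCD imager.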
HEK cytotox: kills HEK 293 cells | actives 6.6% (n = 94,000) | HEK 293 viability, ATP luminescence (CellTiter-Glo), 48-72 h | Potency, µM (series often up to 115 µM), actives largely listed as inhibitors | AID 1345083; note: nearly all actives have a fitted effect of over 60% in size
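ATP-coupled CellTiter-Glo luminescence served as viability read-out, recorded 10 min after reagent addition at room temperature. HEK 293 cells, 250 cells/well, had been incubated with pintool-transferred compound for 48 or 72 hr at 37 degree Celsius.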
NIH3T3 tox: kills NIH 3T3 cells; Potency, µM (top dose mostly 96.7 µM), hits mostly inhibitors; NIH 3T3 viability, CellTiter-Glo ATP luminescence, 48-72 h; actives 4.3% (n = 94,000); AID 1345082; note: nearly all actives have a fitted effect of over 55% in size
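ATP-dependent luminescence (CellTiter-Glo) served as the viability signal for NIH 3T3 cells treated with compound for 48 or 72 hr at 37 °C.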
hNpr1 antagonist: antagonists of human natriuretic peptide receptor Npr1. P16066. HEK293 hNpr1 GloSensor cGMP, ANP-stimulated luminescence. Potency, µM (series often up to 46.3 µM), actives largely listed as inhibitors. actives 1.6% (n = 76,000); calls by dose curve; note: nearly all actives have a fitted effect of over 60% in size
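Compound pre-incubated 30 min at room temperature on GloSensor-loaded HEK293 cells stably carrying hNpr1 and the pGS-40F cGMP biosensor. Stimulation uses hNppA at 0.1 nM final; luminescence is taken at baseline and 20 min post-agonist.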
Each line names hits and unclear results; the compound was inactive in the other large screens. A selection: hits, their analogues and other compounds. The true share with any hit is near 11%. Unless noted, calls come from the whole dose curve; as a rule, active = well fitted curve in the direction sought with a large enough effect; inconclusive = small, poorly fitted or top-dose-only effect, or another doubt; inactive = no such curve, though single readings can be large; an effect the other way counts as inactive or inconclusive.

O=C1C(N2CCN(Cc3ccc[nH]3)CC2)CCN1CCc1ccccc1 (stereo not drawn)	none
CC(=O)Nc1ccc(NC(=O)Cn2cccc2-c2nc(-c3ccc(F)cc3)no2)cc1	HEK cytotox inconclusive
CN(C)c1ccc(-c2nnc([C@H]3CCN(Cc4ccccn4)C3)o2)cc1	FLuc inh inconclusive, HEK cytotox inconclusive
COc1cc(-c2onc(C)c2C(=O)N(C)Cc2ccccc2)cc(OC)c1OC	HEK cytotox inconclusive, NIH3T3 tox inconclusive
CCNC(=O)N[C@H]1CO[C@H]2[C@@H]1OC[C@@H]2n1nnnc1Oc1cccc(N(C)C)c1	none
COc1ccccc1-c1ccc(CN2CCCCC2C(=O)NCc2cccc(C(F)(F)F)c2)cc1 (stereo not drawn)	HEK cytotox 28.2µM, NIH3T3 tox inconclusive (no result: FLuc inh, hNpr1 antagonist)
CC(C)NC(=O)N1Cc2ccccc2OC2(CCN(Cc3ccncc3)CC2)C1	NIH3T3 tox inconclusive (no result: FLuc inh, hNpr1 antagonist)
COCc1nc2nc(-c3ccccc3)c(-c3ccc(O)c(F)c3)cc2n1C	FLuc inh inconclusive, HEK cytotox inconclusive, NIH3T3 tox inconclusive
O=C(Nc1cccc2ccccc12)O[C@@H]1CO[C@H]2[C@@H]1OC[C@@H]2NC(=O)C1CCC1	none
CC1CCC2(CC1)NC(=O)N(CC(=O)Nc1cccc(C(F)(F)F)c1)C2=O (stereo not drawn)	HEK cytotox 25µM, NIH3T3 tox inconclusive
CCCN(CC1CCOC1)C(=O)Nc1cc(Cl)ccc1C (stereo not drawn)	none
CC(C)NC(=O)c1cnc2c(c1)N(C(=O)Cc1ccc(C(C)C)cc1)CCC2	HEK cytotox inconclusive, NIH3T3 tox inconclusive
O=C(Nc1ccccc1F)NC1CCN(Cc2cccc(-c3ccc(F)c(F)c3)c2)CC1	HEK cytotox inconclusive, NIH3T3 tox 11µM (no result: FLuc inh, hNpr1 antagonist)
CC(=O)Nc1cccc(-c2cnc3n[nH]c(-c4ccccc4C)c3n2)c1	HEK cytotox 71µM, NIH3T3 tox 45µM
COc1ccccc1-c1ccnc(-c2nnc(C)n2Cc2ccncc2)c1	NIH3T3 tox 56µM
COc1ccc(-c2nc(C(C)C)nc3c2CCN(C(=O)C(C)(C)C)CC3)cc1	HEK cytotox inconclusive
CCCCc1nc(C)cc(NCCNC(=O)C2CCCN(C(N)=O)C2)n1 (stereo not drawn)	none
COc1cccc(-c2ccc(C(=O)N3CCC(NC(=O)Nc4ccccc4F)CC3)cc2)c1	HEK cytotox 16µM, NIH3T3 tox inconclusive (no result: FLuc inh, hNpr1 antagonist)
Cc1oc(-c2ccc(OC(C)C)cc2)nc1Cn1ccn2nc3c(c2c1=O)CCCC3	HEK cytotox 8.9µM, NIH3T3 tox inconclusive
CC(C)C[C@@H]1N[C@H](C(=O)N2CCN(c3ncccn3)CC2)Cc2c[nH]c3cccc1c23	HEK cytotox 79µM, NIH3T3 tox inconclusive
Fc1ccc(-c2cnc([C@@H]3COCCN3Cc3cccnc3)[nH]2)c(F)c1	HEK cytotox inconclusive, NIH3T3 tox inconclusive
COc1ccc2c(c1)OCC(C(=O)NCCNc1cc(C)ccn1)C2 (stereo not drawn)	NIH3T3 tox 79µM
CN1C(=O)C2(CCN(Cc3cccc4ccccc34)C2)c2ccccc21 (stereo not drawn)	HEK cytotox 28µM, NIH3T3 tox inconclusive
CC(=O)Nc1cccc(-c2cnc3n[nH]c(-c4sccc4C)c3n2)c1	FLuc inh inconclusive, HEK cytotox 32µM, NIH3T3 tox inconclusive, hNpr1 antagonist inconclusive
COc1ccc(-c2nnc3ccc(N(C)Cc4ccccc4)nn23)nc1	HEK cytotox inconclusive, NIH3T3 tox inconclusive
Cc1ccc(NC(=O)N2Cc3[nH]cnc3C[C@H]2c2nc(-c3ccncc3)no2)cc1	none
CC(C)c1ccc(CC(=O)N2CCCc3ncc(C(=O)NCCN(C)C)cc32)cc1	HEK cytotox inconclusive, NIH3T3 tox 100µM
N#Cc1ccc(C(=O)Nc2ccc([C@@H](O)[C@H]3COCC(=O)N3Cc3ccc(F)cc3)cc2)cc1	HEK cytotox inconclusive
CC(=O)c1ccc(NC(=O)N2Cc3[nH]cnc3C[C@H]2c2nc(-c3ccc(F)cc3)no2)cc1	FLuc inh inconclusive, NIH3T3 tox 89.1µM
Fc1ccccc1-c1noc(N2CCCCC2)n1	FLuc inh 1.6µM, HEK cytotox inconclusive, NIH3T3 tox inconclusive, hNpr1 antagonist 10µM
COCC1CN(C)CC12CCN(C(=O)Cc1cccc(Cl)c1)CC2 (stereo not drawn)	HEK cytotox 35µM, NIH3T3 tox inconclusive
Cc1noc(C)c1-c1cc2cc(CN(C)C)oc2c(-c2ccc([S+](C)(=O)[O-])cc2)n1	HEK cytotox inconclusive, NIH3T3 tox inconclusive
CCc1nc2c(c(-c3ccc(Cl)cc3)n1)CCN([S+](=O)([O-])c1ccccc1)CC2	HEK cytotox 35µM, NIH3T3 tox inconclusive
Cc1ccc(C)c(C(=O)NCCn2ccn3nc(-c4cc(C)ccc4C)cc3c2=O)c1	HEK cytotox 40µM, NIH3T3 tox inconclusive
Cc1ccsc1CN1CCCCC12Cc1ccccc1CNC2=O (stereo not drawn)	HEK cytotox 32µM, NIH3T3 tox inconclusive (no result: FLuc inh, hNpr1 antagonist)
CCCCOc1c(CNC(C)c2ncccc2C)cccc1OC (stereo not drawn)	HEK cytotox 39.8µM, NIH3T3 tox 28.2µM
CC(C)CN1CCC[C@H]1c1nc(-c2ccnc(N3CCOCC3)c2)no1	HEK cytotox 89µM, NIH3T3 tox inconclusive
O=C(NC1CCN(c2cc(-c3cccs3)[nH]n2)C1)c1cc(Cl)ccc1F (stereo not drawn)	HEK cytotox inconclusive, NIH3T3 tox inconclusive
COCC1CN(C2CCC2)CC12CCN(C(=O)Cc1cccc(OC)c1)CC2 (stereo not drawn)	HEK cytotox inconclusive, NIH3T3 tox inconclusive
COc1ccccc1CN(C)Cc1cccc(C(F)(F)F)c1	none (no result: FLuc inh, hNpr1 antagonist)
CCC1Oc2ccc(NC(=O)Cc3ccccc3)cc2CN(Cc2ccc3c(c2)OCO3)C1=O (stereo not drawn)	HEK cytotox 35µM, NIH3T3 tox inconclusive
O=C(Nc1cccc(C(F)(F)F)c1)N[C@H]1CO[C@H]2[C@@H]1OC[C@@H]2n1cc(CC2CCCCC2)nn1	HEK cytotox 39.8µM, NIH3T3 tox inconclusive, hNpr1 antagonist inconclusive
COc1ccc(CNC(=O)C2CCCCN2Cc2ccc(-c3ccccc3OC)cc2)cc1OC (stereo not drawn)	HEK cytotox 31.6µM, NIH3T3 tox inconclusive (no result: FLuc inh, hNpr1 antagonist)
CCc1ccc(NC(=O)c2ccc(Cn3ccn4nc5c(c4c3=O)CCCC5)cc2)cc1	FLuc inh inconclusive, HEK cytotox 20µM, NIH3T3 tox inconclusive
CCOC(=O)C1CCCN(C(=O)c2cc(-c3ccccc3OC)c3nncn3n2)C1 (stereo not drawn)	none (no result: FLuc inh, hNpr1 antagonist)
CN(CC[C@H]1CN(C(=O)c2ccnc(Cl)c2)CC[C@H]1CC(=O)O)c1ccccc1	NIH3T3 tox 28µM
COCc1nc2nc(-c3ccccc3)c(-c3cccc(NC(C)=O)c3)cc2n1C	FLuc inh inconclusive, NIH3T3 tox inconclusive
COc1ccccc1Nc1ncc2c(n1)CN(C(=O)c1cccc(C#N)c1)CCN2	HEK cytotox 79µM, hNpr1 antagonist inconclusive
